Test results reported in PubChem BioAssay.
The source made the active and inactive calls. Unless noted, the rule behind the calls is not given here.

Legend:
[1] = A549 cell viability effects, profiling panel, calcein-AM fluorescence, 48 h, basal (AID 1162); conditions: higher = more signal; note: test concentration not given here
[2] = adipocyte viability effects, profiling panel, cell-based, 3T3-L1 adipocytes, calcein-AM fluorescence, 48 h, basal (AID 1163); conditions: 3T3-L1 adipocytes viability, higher = more signal; note: test concentration not given here
[3] = HepG2 cell viability effects, profiling panel, calcein-AM fluorescence, 48 h, basal (AID 1164); conditions: higher = more signal; note: test concentration not given here
[4] = MM1S cell viability effects, profiling panel, calcein-AM fluorescence, 48 h, basal (AID 1165); conditions: higher = more signal;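 note: viability of MM1S multiple myeloma cells under basal unstimulated conditions; test concentration not given here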
[5] = basal RPMI8226 viability, no added stimulus, profiling panel, cell-based, calcein-AM fluorescence, 48 h, PK04 Diversity Set (AID 1166); conditions: RPMI8226 myeloma viability, higher = more signal;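 note: cells grown under basal conditions without added stimulus; test concentration not given here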
[6] = basal HepG2 mitochondrial membrane potential changes, profiling panel, cell-based, JC-1 fluorescence, 24 h, 100 nL compound (AID 1167); conditions: higher = more signal; note: test concentration not given here
[7] = basal 3T3-L1 adipocyte mitochondrial potential changes, profiling panel, cell-based, JC-1 fluorescence, 3T3-L1 adipocytes, 24 h, 100 nL compound (AID 1168); conditions: JC-1 mitochondrial fluorescence, higher = more signal, called active from +8 up or from −8 down; note: test concentration not given here
[8] = basal RPMI8226 mitochondrial membrane potential changes, profiling panel, cell-based, JC-1 fluorescence, 24 h, 100 nL compound (AID 1169); conditions: RPMI8226 myeloma, JC-1 mitochondrial potential fluorescence, higher = more signal; note: test concentration not given here
[9] = basal MM1S mitochondrial membrane potential changes, profiling panel, cell-based, JC-1 fluorescence, 24 h, 100 nL compound (AID 1170); conditions: higher = more signal; note: test concentration not given here
[10] = A549 lung cancer cell viability effects, profiling panel, resazurin fluorescence, 24 h, PK04 Diversity Set (AID 1171); conditions: higher = more signal, called active from +8 up or from −8 down; note: test concentration not given here
[11] = HepG2 liver cancer cell viability effects, profiling panel, resazurin fluorescence, 24 h, PK04 Diversity Set (AID 1172); conditions: higher = more signal; note: test concentration not given here
[12] = basal S. cerevisiae growth modulation, no modifier, primary screen, OD600, strain BY4716, 24 h, basal condition (AID 1173); conditions: OD600, 24 h, higher = more signal, called active from +8 up or from −8 down
[13] = MM1S myeloma cell viability, profiling panel, resazurin fluorescence, basal, 24 h, PK04 Diversity Set (AID 1174); conditions: higher = more signal, called active from +8 up or from −8 down;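 note: MM1S multiple myeloma cell line; test concentration not given here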
[14] = molecular target: Dihydroorotate dehydrogenase (quinone), mitochondrial (Plasmodium falciparum (isolate 3D7)) (UniProt Q08210); test: PfDHODH enzyme inhibitors, primary screen, biochemical, C-terminal His tag, absorbance 600 nm (AID 1175); conditions: DCIP absorbance 600 nm, higher = more signal, called active from +8 up or from −8 down;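 note: recombinant parasite enzyme with a five histidine tag at its C terminus; test concentration not given here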
Dihydroorotate dehydrogenase (quinone), mitochondrial (Plasmodium falciparum (isolate 3D7)), sequence (Q08210 whole entry, looked up): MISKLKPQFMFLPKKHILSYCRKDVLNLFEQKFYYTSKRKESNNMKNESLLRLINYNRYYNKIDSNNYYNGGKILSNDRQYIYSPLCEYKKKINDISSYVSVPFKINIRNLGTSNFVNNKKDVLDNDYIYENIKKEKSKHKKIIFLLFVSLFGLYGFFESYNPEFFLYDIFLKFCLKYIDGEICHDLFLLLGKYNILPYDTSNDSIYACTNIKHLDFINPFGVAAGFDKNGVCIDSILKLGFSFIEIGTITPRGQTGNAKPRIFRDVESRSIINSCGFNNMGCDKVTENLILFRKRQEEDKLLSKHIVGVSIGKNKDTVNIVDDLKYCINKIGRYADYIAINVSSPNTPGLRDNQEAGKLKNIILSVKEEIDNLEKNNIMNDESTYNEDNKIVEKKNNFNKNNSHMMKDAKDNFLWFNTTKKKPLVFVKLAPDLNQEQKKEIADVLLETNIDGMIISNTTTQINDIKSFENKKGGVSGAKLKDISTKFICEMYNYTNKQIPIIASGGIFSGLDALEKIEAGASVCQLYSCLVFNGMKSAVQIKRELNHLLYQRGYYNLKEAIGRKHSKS

[15] = P. aeruginosa biofilm formation inhibitors, primary screen, strain PAO1, LB-PBS medium, absorbance 600 nm (AID 1176); note: test concentration not given here; conditions: P. aeruginosa PAO1 growth/biofilm, A600, 12 h; higher = more signal
[16] = S. cerevisiae RM11-1a growth modifiers, primary screen, strain RM11-1a, OD600, basal, 24 h (AID 1177); conditions: OD600, 24 h, higher = more signal, called active from +8 up or from −8 down;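 note: cultures grown under basal conditions with no added stressor; test concentration not given here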
[17] = E. coli acrAB mutant growth effects, primary screen, E. coli filamentation inducers, strain DRC39, OD650, 24 h (AID 1178); conditions: higher = more signal, called active from +8 up or from −8 down;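 note: growth measured as culture turbidity by optical density at 650 nm; test concentration not given here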
[18] = E. coli acrAB mutant growth effects, primary screen, E. coli filamentation inducers, strain DRC39, OD650, 48 h (AID 1179);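 note: screen aims at cell division blockers that make cells filament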; conditions: E. coli DRC39 delta-acrAB growth, higher = more signal, called active from +8 up or from −8 down
[19] = RPMI8226 myeloma cell viability, profiling panel, resazurin fluorescence, basal, 24 h, PK04 Diversity Set (AID 1180); conditions: higher = more signal;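 note: RPMI8826 multiple myeloma cell line at 5000 cells per well; test concentration not given here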
[20] = molecular target: E3 ubiquitin-protein ligase XIAP (Homo sapiens) (UniProt P98170); test: XIAP binders, primary screen, biophysical, small-molecule microarray, fluorescence 635 nm (AID 1181); conditions: small-molecule microarray binding, higher = more signal;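 note: score merges 667 nm emission and signal to noise over triplicate slides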
E3 ubiquitin-protein ligase XIAP (Homo sapiens), sequence (P98170 whole entry, looked up): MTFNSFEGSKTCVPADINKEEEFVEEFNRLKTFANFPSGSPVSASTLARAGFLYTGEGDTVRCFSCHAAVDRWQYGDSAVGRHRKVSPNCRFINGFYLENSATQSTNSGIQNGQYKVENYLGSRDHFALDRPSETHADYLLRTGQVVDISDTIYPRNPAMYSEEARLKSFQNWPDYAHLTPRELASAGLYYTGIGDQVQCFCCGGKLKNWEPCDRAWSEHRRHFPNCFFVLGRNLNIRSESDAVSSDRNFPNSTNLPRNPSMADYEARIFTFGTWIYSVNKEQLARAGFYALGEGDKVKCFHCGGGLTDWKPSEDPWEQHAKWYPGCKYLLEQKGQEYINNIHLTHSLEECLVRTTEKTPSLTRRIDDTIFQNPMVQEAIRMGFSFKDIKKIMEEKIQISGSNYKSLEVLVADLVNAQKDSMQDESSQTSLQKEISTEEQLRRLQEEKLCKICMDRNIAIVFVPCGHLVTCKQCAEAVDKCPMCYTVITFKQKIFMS

Row | SMILES | z-score [1] | z-score [2] | z-score [3] | z-score [4] | z-score [5] | z-score [6] | z-score [7] | z-score [8] | z-score [9] | z-score [10] | z-score [11] | z-score [12] | z-score [13] | composite z-score [14] | z-score [15] | z-score [16] | z-score [17] | z-score [18] | z-score [19] | composite z-score [20]
1 | C=C[C@H](C)[C@H](OC(=O)Nc1ccc(OC)cc1)c1ccc(O)c2ccccc12 | -0.697 | 0.256 | -1.87 | -2.98 | -4.25 | -3.3 | -1 (inactive) | -1.03 | -2.07 | -0.232 (inactive) | -0.475 | -18.5 (active) | -2.68 (inactive) | -1.79 (inactive) | 0.908 (inactive) | -17 (active) | 0.405 (inactive) | -0.0111 (inactive) | -2.21 | -0.003
2 | COC(=O)[C@@]1(Cc2ccc(F)cc2)[C@H]2c3cc(C(=O)N(C)C)n(Cc4ccccn4)c3C[C@H]2CN1C(=O)c1ccccc1 | -1.48 | 0.311 | 0.291 | 0.263 | -0.519 | -0.21 | -0.858 (inactive) | -0.715 | -1.01 | 0.45 (inactive) | 1.15 | 0.0864 (inactive) | 0.548 (inactive) | -0.171 (inactive) | -0.126 (inactive) | -0.319 (inactive) | -0.389 (inactive) | -0.42 (inactive) | 0.35 | 0.332
3 | C[N+](C)(C)CCCCNC(=O)[C@H]1C[C@H]2C(=O)N3CCC[C@H]3C(=O)N2[C@H]1c1ccc(O)cc1 | -0.814 | 0.0179 | -0.674 | -0.642 | -0.772 | -1.1 | -1.5 (inactive) | 0.0553 | -0.38 | 0.0558 (inactive) | 0.0897 | 1.06 (inactive) | -1.13 (inactive) | -30.3 (active) | 0.146 (inactive) | 0.266 (inactive) | 0.0346 (inactive) | -0.322 (inactive) | -0.977 | 0.455
4 | COCCOC(=O)N1C(=O)[C@@]2(c3cc(C#CCC(C(=O)OC)C(=O)OC)ccc31)[C@H](c1ccc(OCCO)cc1)N1[C@H](c3ccccc3)[C@H](c3ccccc3)OC(=O)[C@H]1[C@@H]2C(=O)NC[C@H](O)c1ccccc1 | 0.185 | 0.102 | 1.56 | 0.446 | -2.01 | 0.177 | 1.39 (inactive) | -0.749 | -1.61 | 0.0076 (inactive) | 0.11 | 2.19 (inactive) | 0.241 (inactive) | 0.0044 (inactive) | 2.7 (inactive) | 3.3 (inactive) | 0.732 (inactive) | 0.855 (inactive) | -0.957 | 0.19
5 | C=CCN1C(=O)[C@@]2(O[C@@H](CCO)[C@H]([Si](C)(C)c3ccc(OC)cc3)[C@H]2C)c2cc(NC(C)=O)ccc21 | 0.103 | -0.213 | -0.411 | -1.36 | -1.56 | -0.96 | -0.296 (inactive) | -0.484 | -0.722 | -1.17 (inactive) | -0.865 | -1.47 (inactive) | -1.6 (inactive) | -1.13 (inactive) | -0.188 (inactive) | 1.48 (inactive) | 0.166 (inactive) | 0.121 (inactive) | -1.43 | 0.436
6 | O=C1C2C=CC(C(O)CCc3ccccc3)N(Nc3ccccc3)C2C(=O)N1c1ccccc1 (stereo not given) | -1.22 | -1.12 | 0.203 | -0.46 | 0.198 | -2.35 | -0.727 (inactive) | -0.278 | -0.174 | -0.424 (inactive) | -0.999 | -0.287 (inactive) | -1.81 (inactive) | 0.228 (inactive) | 1.12 (inactive) | 0.361 (inactive) | -0.97 (inactive) | -1.18 (inactive) | -1.67 | -0.16
7 | O=[N+]([O-])c1ccc(C[n+]2ccc(CCCO)cc2)o1 | -0.38 | 1.01 | -0.405 | -0.41 | -2.35 | -1.07 | -0.266 (inactive) | -0.614 | 0.5 | -0.77 (inactive) | -1.32 | -7.77 (inactive) | -1.27 (inactive) | 0.403 (inactive) | 0.0214 (inactive) | 0.379 (inactive) | -1.4 (inactive) | -0.841 (inactive) | -0.211 | 0.905
8 | COC(=O)[C@@]1(Cc2ccc(F)cc2)[C@H]2c3cc(C(=O)N4CCCC4)n(CCc4ccc(OC)c(Br)c4)c3C[C@H]2CN1C(=O)c1ccccc1 | -1.58 | -0.483 | -2.5 | -1.66 | -4.69 | 0.275 | -0.317 (inactive) | -0.626 | -2.09 | -2.3 (inactive) | -1.25 | 0.836 (inactive) | -2.83 (inactive) | -0.163 (inactive) | 1.07 (inactive) | 0.264 (inactive) | -0.588 (inactive) | 0.123 (inactive) | -4.16 | 0.183
9 | COCCOC(=O)N1C(=O)[C@@]2(c3ccccc31)[C@H](c1ccc(O)cc1)N1[C@H](c3ccccc3)[C@H](c3ccccc3)OC(=O)[C@H]1[C@@H]2C(N)=O | 0.357 | 0.502 | 1.75 | 0.936 | 0.395 | -0.815 | 0.76 (inactive) | 0.296 | -0.971 | -0.83 (inactive) | -0.701 | 0.652 (inactive) | -0.916 (inactive) | -0.766 (inactive) | 0.125 (inactive) | 0.623 (inactive) | 0.596 (inactive) | 0.687 (inactive) | -1.01 | 0.0228
